From PubChem
In the library only some 4.6% were active in any assay of this set; here they are far more common.
Epigenetic reg: regulators of epigenetic silencing causing reporter derepression in mouse cells; murine LDR cells, GFP reporter derepression, 30 h; Potency, µM (top dose mostly 53.9 µM), inactives show top-dose GFP activation, hits mostly activators; 0.2% of 280,000 active; active = well fitted activation curve with a large enough effect; inconclusive = small, poorly fitted or top-dose-only effect; also: potency is read from the fitted curve at half-maximal effect; % of control where 0% means no effect; nearly all actives have a fitted effect of over 60% in size
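Reporter derepression read as number of fluorescent GFP-positive objects, 20-120 um in size, counted by laser-scanning cytometer. Mouse LDR line with an epigenetically silenced CMV-GFP locus; compound incubation 30 h, 37 C.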
D1 ag: activates the human D1 dopamine receptor; activation, % at 2 µM; AID 504660; P21728; HEK293 T-REx D1 cells, calcium flux, agonist mode; 1% of 360,000 active; also: 0% is about no effect
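Inducible HEK293 T-REx D1 cells, force-coupled to calcium signalling, were plated at 4000 cells/well with tetracycline and held overnight at 30 C. After no-wash calcium dye loading, compound-evoked calcium rise over 180 s flagged agonists.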
D1 antagonist: blocks dopamine activation of the human D1 receptor. P21728. HEK293 TREx D1 cells, calcium flux, dopamine EC80; stronger effect = lower value. activity change, negative = inhibition, % at 10 µM. 3.2% of 360,000 active. AID 504652; in the data active = activity change below about -30%; also: % is scaled to controls: 0 for no effect and ±100 for the full control effect
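Tetracycline-induced HEK293 Trex D1 cells, force-coupled to calcium, dye-loaded; compounds added and read 180 s, then EC80 dopamine added and calcium flux tracked kinetically another 180 s.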
TRHR agonist: activates the human TRH receptor | activation, % at 2 µM | TRHR cells, calcium flux fluo-8, FDSS agonist mode | AID 493084 | 0.18% of 360,000 active; also: 0% is about no effect
Target sequence (P34981 whole entry, looked up): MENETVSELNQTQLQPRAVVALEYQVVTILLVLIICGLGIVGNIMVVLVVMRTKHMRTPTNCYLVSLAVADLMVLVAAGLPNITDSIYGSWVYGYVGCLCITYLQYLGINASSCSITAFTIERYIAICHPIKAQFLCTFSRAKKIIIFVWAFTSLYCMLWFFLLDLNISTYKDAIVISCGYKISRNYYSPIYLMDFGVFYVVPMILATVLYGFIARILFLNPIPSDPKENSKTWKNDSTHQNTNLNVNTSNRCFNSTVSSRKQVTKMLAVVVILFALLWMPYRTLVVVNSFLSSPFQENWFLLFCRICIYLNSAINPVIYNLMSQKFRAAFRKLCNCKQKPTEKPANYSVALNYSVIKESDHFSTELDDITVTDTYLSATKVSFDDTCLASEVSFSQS
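Fluo-8-loaded TRHR cells; 10 s baseline, compound added, kinetic Ca2+ fluorescence read 1/s, agonist mode.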
TRHR PAM: allosterically enhances the human TRH receptor. TRHR cells, fluo-8 calcium fluorescence, EC20 TRH enhancement. AID 493056. 0.66% of 360,000 active. enhancement, % at 2 µM; in the data active = enhancement above about 30%; also: 0% is about no effect
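Enhancer read-out: after compound pinning and an initial kinetic agonist-mode read, an EC20 of TRH (10 nM final) was injected and fluo-8 calcium signal (Ex 480/Em 530) followed at 1 s/cycle for 100 cycles in TRHR-expressing cells.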
D1 PAM: human D1 dopamine receptor positive modulation. P21728. HEK293 TREx D1 cells, calcium flux, dopamine EC20 potentiation. potentiation, % at 10 µM. 0.036% of 360,000 active. AID 504651; in the data active = potentiation above about 30%; also: 0% is about no effect
Active calls of the source: *; ? = inconclusive; nt = no result given. Rule as the data show it, unless noted: active = activation above about 30%; inactive = the rest.

SMILES | Epigenetic reg | D1 ag | D1 antagonist | TRHR agonist | TRHR PAM | D1 PAM
CCN(CC)c1ccc2cc(-c3nnc(-c4ccccc4)o3)c(=O)oc2c1 | 3.2µM* | 244* | -5 | 224* | 16 | 6
Cc1c(C(=O)Nc2ccc3nc(N4CCOCC4)sc3c2)oc2ccccc12 | nt | 2 | -43* | -1 | 4 | -3
COc1ccc(Cl)cc1NC(=O)CCCn1c(C)c2cnn(-c3ccccc3)c(=O)c2c1C | -3% | 1 | -79* | 0 | 2 | -5
Cc1ccc(NC(=O)Cc2ccc3c(c2)CCCC3)cc1C | -1% | 3 | -31* | 0 | 1 | 0
CCc1ccc(S(=O)(=O)N(C(=O)c2ccncc2)c2ccc3oc(C)c(C(=O)OC)c3c2)cc1 | 2% | 1 | -2 | -1 | -4 | -2
N=C(N)Cc1ccccc1Sc1ccccc1 | -1% | 5 | -49* | 2 | -7 | -8
CCCCC(=O)Nc1ccnc(-c2cccnc2)n1 | 1% | 220* | -86* | 0 | 1 | -2
CCc1cccc(NC(=O)C2CCN(C(=O)c3cnn(-c4ccccc4)c3-n3cccc3)CC2)c1 | 2% | 4 | -8 | -2 | -4 | 2
CCC(=O)NC(=S)Nc1ccc(NC(=O)c2ccco2)cc1 | -5% | 3 | -2 | 1 | -6 | -4
CCCn1c(SCC(=O)Nc2ccc(OC)cc2[N+](=O)[O-])n[nH]c1=O | 4% | 0 | -46* | -1 | 4 | -15
Cn1c2c(c(=O)n(C)c1=O)C(C(F)(F)F)(C(F)(F)F)N=C(CCC1CCCCC1)N2 | -1% | 18 | -52* | 2 | -4 | -8
COc1ccc2oc(-c3ccccc3)c(C(=O)N(C)C)c2c1 | nt | 2 | -70* | 0 | 0 | -2
CCOc1ccc(NC(=O)c2cc3cc(C)ccc3n2C)cc1 | -3% | -1 | -56* | 1 | -1 | 2
Cc1ccc(Nc2nc(Cl)nc(NC(C)(C)C)n2)cc1 | nt | 11 | -37* | 1 | -7 | -1
Oc1ccc(/C=N/Nc2nn3cnnc3c3ccccc23)cc1 | 0% | 0 | -51* | 1 | 9 | -1
Cc1ccc(S(=O)(=O)Nc2cc(Br)cc3cccnc23)cc1 | nt | 1 | 3 | -1 | -4 | 8
O=S(=O)(NC1CCCCC1N1CCOCC1)c1ccc(Cl)cc1 (centres undefined) | 0% | 0 | -12 | 15 | -2 | -4
Cc1cc(C)cc(-n2ccn(CC(=O)Nc3ccccc3F)c(=O)c2=O)c1 | 0% | 3 | 0 | 0 | 1 | 0
CCC(=O)Nc1ccc(C(=O)Cn2ncc(Cl)c(Cl)c2=O)cc1 | 0% | -2 | -1 | -1 | 7 | 0
COc1ccc(N(CC(=O)Nc2cccc(C(C)=O)c2)S(=O)(=O)c2ccccc2)c(OC)c1 | 1% | 0 | -4 | -1 | -4 | -4
COc1ccc(C2(C)NC(=O)N(CC(=O)Nc3cccnc3Cl)C2=O)cc1 (centres undefined) | nt | 17 | 16 | 4 | -12 | -1
CCc1ccccc1NC(=O)c1ccc2nc(C(C)C)oc2c1 | -2% | 1 | 15 | 0 | -2 | 0
CC1(C)C(c2ccc(Cl)cc2)=[N+]([O-])C2(CCCC/C2=N\O)N1O (centres undefined) | -1% | 3 | -87* | 0 | 5 | -7
c1ccc(SCCN2CCc3ccccc3C2)cc1 | -1% | 1 | -73* | -1 | 15 | -2
Cc1ccccc1CS(=O)(=O)c1cn(CC(=O)N2CCC(C)CC2)c2ccccc12 | 1% | 1 | -65* | 1 | -10 | -5
CCN(CC1COc2ccccc2O1)S(=O)(=O)c1ccc(C)cc1 (centres undefined) | 0% | 10 | -33* | 1 | -1 | -4
COc1ccc(CC(=O)NC2CC(=O)N(c3ccc4c(c3)OCCO4)C2)cc1 (centres undefined) | 2% | -4 | nt | -1 | 4 | -1
O=C(O)CSC1CC(=O)N(c2ccc(Br)cc2)C1=O (centres undefined) | nt | 9 | -4 | 0 | 40* | -5
CC(C)C[C@H](NC(=O)[C@H](CCCCN)NC(=O)[C@H](CCCNC(=N)N)NC(=O)[C@H](C)NC(=O)[C@H](CO)NC(=O)[C@H](CCCCN)NC(=O)[C@H](CCCNC(=N)N)NC(=O)[C@H](C)NC(=O)CNC(=O)[C@@H](NC(=O)[C@H](Cc1ccccc1)NC(=O)CNC(=O)CNC(=O)[C@@H](N)Cc1ccccc1)[C@H](C)O)C(=O)N[C@@H](C)C(=O)N[C@@H](CC(N)=O)C(=O)N[C@@H](CCC(N)=O)C(=O)O | 2% | nt | nt | nt | nt | nt
CC(=O)Nc1ccc(OS(=O)(=O)c2ccc(C)cc2C)cc1 | 0% | 3 | -12 | -1 | 8 | -7
